Experimental data from PubChem BioAssay (Tox21).
Where “and” joins values, the source holds several entries; their conditions need not be identical. Equal values may be shown once. Records with an inconclusive call do not appear. The source holds several records for some structures; these can differ, active in one and inactive in another. Calls of active or inactive are those of the source. Unless noted, calls come from the whole dose curve.

What was measured:
[1] = Nuclear factor erythroid 2-related factor 2/antioxidant responsive element (Nrf2/ARE) small molecule agonists: qHTS cell viability counter screen in human keratinocytes (AID 1919968; active = well fitted curve in the direction sought with a large enough effect in the repeat runs; an effect the other way counts as inactive or inconclusive; note: nearly all actives have a fitted effect of over 55% in size; note: potency is the fitted concentration of half-maximal effect)
In short: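 CellTiter-Fluor fluorescence, read 1 h after reagent, gave viability in the same wells as the ARE-luciferase assay. KeratinoSens cells (1,500/well) had 23 h compound exposure at 37 C/5% CO2 following 5 h plating.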

[2] = Nuclear factor erythroid 2-related factor 2/antioxidant responsive element (Nrf2/ARE) small molecule agonists: luciferase reporter gene qHTS assay in human keratinocytes (AID 1919969); note: nearly all actives have a fitted effect of over 35% in size
[3] = target: Gonadotropin-releasing hormone receptor (Homo sapiens) (UniProt P30968); assay: Human gonadotropin-releasing hormone receptor (GnRHR) small molecule agonists, calcium flux assay in GnRHR-HEK293 cells (AID 1920063); note: nearly all actives have a fitted effect of over 35% in size
In short: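 Agonist mode: compounds at 15 concentrations, in triplicate, went onto calcium dye-loaded GnRHR-HEK293 cells. Intracellular calcium was then followed as 480/540 nm fluorescence at 1 s intervals over 3 min.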

[4] = target: KiSS-1 receptor (Homo sapiens) (UniProt Q969F8); assay: Human kisspeptin (KISS1R) small molecule agonists, calcium flux assay in KISS1R-HEK293 cells (AID 1920064; active = well fitted curve in the direction sought with a large enough effect in the repeat runs; an effect the other way counts as inactive or inconclusive)
In short: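 Agonist mode: intracellular calcium rise tracked at 1 s intervals over 3 min (480/540 nm) immediately after compound addition to dye-loaded KISS1R-HEK293 stable cells. Each compound tested at 15 concentrations in triplicate.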

[5] = G protein-coupled receptor (GPCR) small molecule agonists, calcium flux assay: HEK293 wild type cell line counter screen (AID 1920065)
In short: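 Calcium flux counter screen: compound added in agonist mode at 15 concentrations in triplicate to dye-loaded parental HEK293 cells. Fluorescence (480/540) read kinetically for 3 min; ATP served as positive control.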

[6] = p53 small molecule agonists, cell-based qHTS assay with human liver microsomes (AID 1963577)
In short: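 Compounds act here after metabolic activation: human liver microsomes and NADPH, both at 0.5 mg/mL final, were co-added to p53RE-bla cells. Incubation ran 16 h at 37 C, followed by LiveBLAzer detection.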

[7] = p53 small molecule agonists, cell-based qHTS assay with rat liver microsomes: qHTS cell viability counter screen (AID 1963580); note: nearly all actives have a fitted effect of over 45% in size
In short: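 Rat liver microsome (0.5 mg/mL final) and NADPH (0.5 mg/mL final) co-incubation with compounds for 16 h at 37 C on HCT-116 p53RE-bla cells; cytotoxicity taken from intracellular ATP luminescence.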

[8] = p53 small molecule agonists, cell-based qHTS assay: qHTS cell viability counter screen (AID 1963581); note: nearly all actives have a fitted effect of over 45% in size; note: potency is the fitted concentration of half-maximal effect
In short: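 Counter screen read by CellTiter-Glo luminescence (ATP content, 30 min at room temperature), run in the same wells as the beta-lactamase reporter read. HCT-116 p53RE-bla cells saw compounds for 16 h at 37 C.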

[9] = p53 small molecule agonists, cell-based qHTS assay (AID 1963582; active = well fitted activation curve with a large enough effect in the signal ratio in the repeat runs, not every such curve was filed as active; the % refers to the signal ratio)
In short: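 Read-out is beta-lactamase FRET fluorescence after 2 h at room temperature with LiveBLAzer B/G substrate. p53 response element-bla cells were treated 16 h at 37 C with compounds in DMSO, added 5 h after seeding.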

[10] = target: 5-hydroxytryptamine receptor 2A (Homo sapiens) (UniProt P28223); assay: 5-hydroxytryptamine receptor 2A (HTR2A) small molecule antagonists, cell-based qHTS assay (AID 1963586); note: nearly all actives have a fitted effect of over 45% in size; note: potency is the fitted concentration of half-maximal effect
In short: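 CHO cells stably expressing human HTR2A were plated for 18 h at 37 C, then loaded with calcium dye for 1 h. Compounds were preincubated 5 min at room temperature before DOI (4 nM solution) was added. Kinetic fluorescence was read for 3 min.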

[11] = target: 5-hydroxytryptamine receptor 2A (Homo sapiens) (UniProt P28223); assay: 5-hydroxytryptamine receptor 2A (HTR2A) small molecule agonists, cell-based qHTS assay (AID 1963587); note: nearly all actives have a fitted effect of over 30% in size
In short: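 Kinetic calcium-flux fluorescence (2 min, 1 sec intervals) after compound addition in agonist mode. HTR2A-CHO cells were cultured 18 h, then dye-loaded 1 h at 37 C.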

[12] = target: Muscarinic acetylcholine receptor M1 (Homo sapiens) (UniProt P11229); assay: Cholinergic receptor muscarinic 1 (CHRM1) small molecule antagonists, cell-based qHTS assay (AID 1963588); note: nearly all actives have a fitted effect of over 40% in size; note: potency is the fitted concentration of half-maximal effect
In short: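 Compounds were tested at 15 concentrations in three independent runs. Dye-loaded CHRM1-CHO cells were exposed 5 min at room temperature before stimulation by acetylcholine added at 50nM. Intracellular calcium was read kinetically on FDSS for 3 min.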

[13] = target: Muscarinic acetylcholine receptor M1 (Homo sapiens) (UniProt P11229); assay: Cholinergic receptor muscarinic 1 (CHRM1) small molecule agonists, cell-based qHTS assay (AID 1963589); note: nearly all actives have a fitted effect of over 35% in size
In short: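 Agonist-mode calcium-flux screen: compounds at 15 concentrations, three independent runs, were pin-transferred onto dye-loaded human CHRM1-CHO cells. Fluorescence was then recorded kinetically every second over minutes.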

[14] = cAMP Responsive Elements (CRE) small molecule agonists, cell-based qHTS assay (AID 1963590)
In short: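 Agonist mode: compound added to CRE-bla HEK 293T cells (2,000/well, 18 h after plating) for 3 h at 37 C/5% CO2. Reporter activity detected via FRET beta-lactamase substrate, 2 h room-temperature loading.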

[15] = cAMP Responsive Elements (CRE) small molecule antagonists, cell-based qHTS assay (AID 1963591; active = well fitted inhibition curve with a large enough effect in the signal ratio in the repeat runs, not every such curve was filed as active; the % refers to the signal ratio)
In short: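 Antagonist mode: compounds are added alongside the adenylyl cyclase activator NKH477 (0.25 uM final) to CRE-bla HEK293T cells for 3 h. LiveBLAzer FRET substrate, 2 h at room temperature, reports bla expression.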

[16] = target: Beta-2 adrenergic receptor (Homo sapiens) (UniProt P07550); assay: Adrenergic beta2 receptor (ADRB2) small molecule antagonists, cell-based qHTS assay (AID 1963592); note: series mostly up to about 92 µM; nearly all actives have a fitted effect of over 50% in size
In short: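 Assay format: CHO-ADRB2 cells, 18-20hr seeding at 37C/5% CO2, then compound plus 1nM isoproterenol agonist mix for 0.5hr RT. Homogeneous time-resolved fluorescence cAMP detection after 1hr, expressed as 665/615 nm ratio.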

[17] = target: D(2) dopamine receptor (Homo sapiens) (UniProt P14416); assay: Dopamine D2 receptor (DRD2) small molecule agonists, cell-based qHTS assay (AID 1963594); note: nearly all actives have a fitted effect of over 35% in size
In short: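 cAMP accumulation in DRD2-HEK293 cells measured by HTRF after 1 h detection; compounds added 10 min before NKH477 (200nM […]) forskolin-analogue stimulation, 30 min at room temperature, with Ro20-1724 present at 0.1 mM final.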

[18] = target: D(2) dopamine receptor (Homo sapiens) (UniProt P14416); assay: Dopamine D2 receptor (DRD2) small molecule antagonists, cell-based qHTS assay (AID 1963595; active = well fitted inhibition curve with a large enough effect in the signal ratio in the repeat runs, with a control signal flat; the % refers to the signal ratio)
In short: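 Stable D2 receptor HEK293 line, 24 h after seeding. Compound preincubated 10 min, then quinpirole (12 nM) with forskolin analogue NKH477 (200 nM), 30 min, room temperature. Detection by time-resolved FRET of cAMP.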

[19] = target: Beta-2 adrenergic receptor (Homo sapiens) (UniProt P07550); assay: Adrenergic beta2 receptor (ADRB2) small molecule agonists, cell-based qHTS assay (AID 1963593);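 note: CHO cells stably overexpressing human ADRB2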
In short: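 CHO cells stably over-expressing ADRB2 were plated overnight at 37C, then dosed with compounds plus a stimulation mix containing 100uM IBMX and 25uM Ro-20-1724 for 0.5hr at room temperature. cAMP was measured by HTRF competition, 1hr.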

[20] = p53 small molecule agonists, cell-based qHTS assay with human liver microsomes: qHTS cell viability counter screen (AID 1963579); note: nearly all actives have a fitted effect of over 45% in size
In short: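 Cells carrying the p53 response-element beta-lactamase reporter are treated for 16 h at 37 C with test compounds in the presence of human liver microsomes and NADPH (both 0.5 mg/mL final); ATP-based CellTiter-Glo luminescence then reports viability.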
% is set by controls: 0 for no effect and ±100 for the full control effect.

D(2) dopamine receptor (Homo sapiens), sequence (P14416 whole entry, looked up): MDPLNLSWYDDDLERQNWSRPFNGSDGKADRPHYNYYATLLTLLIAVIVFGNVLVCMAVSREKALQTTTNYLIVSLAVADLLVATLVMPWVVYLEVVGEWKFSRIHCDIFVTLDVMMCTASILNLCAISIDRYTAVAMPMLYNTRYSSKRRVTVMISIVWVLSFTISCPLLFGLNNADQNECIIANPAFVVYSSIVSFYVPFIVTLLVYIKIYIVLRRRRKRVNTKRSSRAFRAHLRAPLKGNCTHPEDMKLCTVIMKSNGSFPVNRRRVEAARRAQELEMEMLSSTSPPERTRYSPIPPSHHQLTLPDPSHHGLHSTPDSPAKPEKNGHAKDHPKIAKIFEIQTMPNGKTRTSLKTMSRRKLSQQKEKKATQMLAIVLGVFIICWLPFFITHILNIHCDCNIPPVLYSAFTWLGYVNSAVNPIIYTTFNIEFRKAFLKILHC
5-hydroxytryptamine receptor 2A (Homo sapiens), sequence (P28223 whole entry, looked up): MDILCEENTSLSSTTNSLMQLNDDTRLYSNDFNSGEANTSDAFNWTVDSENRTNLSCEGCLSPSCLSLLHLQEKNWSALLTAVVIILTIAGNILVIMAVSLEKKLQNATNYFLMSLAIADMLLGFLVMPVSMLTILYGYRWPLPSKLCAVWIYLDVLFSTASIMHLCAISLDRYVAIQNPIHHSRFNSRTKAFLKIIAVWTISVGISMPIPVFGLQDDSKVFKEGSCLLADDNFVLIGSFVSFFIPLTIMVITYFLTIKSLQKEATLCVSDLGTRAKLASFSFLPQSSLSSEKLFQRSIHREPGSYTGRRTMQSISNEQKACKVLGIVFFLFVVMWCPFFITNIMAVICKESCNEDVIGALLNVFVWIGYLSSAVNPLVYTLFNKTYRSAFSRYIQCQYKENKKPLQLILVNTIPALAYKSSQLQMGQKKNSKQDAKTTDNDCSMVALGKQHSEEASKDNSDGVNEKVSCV
Muscarinic acetylcholine receptor M1 (Homo sapiens), sequence (P11229 whole entry, looked up): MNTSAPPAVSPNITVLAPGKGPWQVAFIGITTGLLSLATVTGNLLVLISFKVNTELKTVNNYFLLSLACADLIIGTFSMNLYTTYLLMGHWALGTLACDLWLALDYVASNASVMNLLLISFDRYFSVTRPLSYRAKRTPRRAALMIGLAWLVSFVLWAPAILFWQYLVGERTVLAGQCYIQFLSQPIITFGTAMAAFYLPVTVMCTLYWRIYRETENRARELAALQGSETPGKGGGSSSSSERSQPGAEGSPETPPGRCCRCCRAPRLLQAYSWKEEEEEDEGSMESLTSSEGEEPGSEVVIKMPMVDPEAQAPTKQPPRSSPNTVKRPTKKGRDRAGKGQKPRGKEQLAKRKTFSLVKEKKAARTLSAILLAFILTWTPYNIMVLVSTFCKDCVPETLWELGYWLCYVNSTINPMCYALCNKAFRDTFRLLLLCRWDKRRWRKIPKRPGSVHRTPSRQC
KiSS-1 receptor (Homo sapiens), sequence (Q969F8 whole entry, looked up): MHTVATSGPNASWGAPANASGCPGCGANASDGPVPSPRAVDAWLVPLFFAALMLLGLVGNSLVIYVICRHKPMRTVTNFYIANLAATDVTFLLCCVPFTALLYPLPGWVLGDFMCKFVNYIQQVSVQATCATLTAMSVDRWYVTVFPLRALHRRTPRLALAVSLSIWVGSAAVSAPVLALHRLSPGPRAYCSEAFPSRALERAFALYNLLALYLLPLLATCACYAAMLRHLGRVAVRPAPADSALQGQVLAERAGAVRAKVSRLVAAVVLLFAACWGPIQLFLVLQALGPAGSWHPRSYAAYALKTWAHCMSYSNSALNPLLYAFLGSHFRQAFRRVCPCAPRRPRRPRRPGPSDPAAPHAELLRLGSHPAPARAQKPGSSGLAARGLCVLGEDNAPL
Gonadotropin-releasing hormone receptor (Homo sapiens), sequence (P30968 whole entry, looked up): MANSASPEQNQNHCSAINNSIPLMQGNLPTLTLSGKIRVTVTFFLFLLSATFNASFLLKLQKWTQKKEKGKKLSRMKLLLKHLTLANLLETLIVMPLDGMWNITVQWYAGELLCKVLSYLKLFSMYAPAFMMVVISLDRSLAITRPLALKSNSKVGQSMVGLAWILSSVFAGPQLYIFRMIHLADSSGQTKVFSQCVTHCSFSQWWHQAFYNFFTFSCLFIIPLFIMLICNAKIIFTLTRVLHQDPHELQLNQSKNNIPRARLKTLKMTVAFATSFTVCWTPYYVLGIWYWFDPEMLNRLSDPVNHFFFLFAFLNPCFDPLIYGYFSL
Beta-2 adrenergic receptor (Homo sapiens), sequence (P07550 whole entry, looked up): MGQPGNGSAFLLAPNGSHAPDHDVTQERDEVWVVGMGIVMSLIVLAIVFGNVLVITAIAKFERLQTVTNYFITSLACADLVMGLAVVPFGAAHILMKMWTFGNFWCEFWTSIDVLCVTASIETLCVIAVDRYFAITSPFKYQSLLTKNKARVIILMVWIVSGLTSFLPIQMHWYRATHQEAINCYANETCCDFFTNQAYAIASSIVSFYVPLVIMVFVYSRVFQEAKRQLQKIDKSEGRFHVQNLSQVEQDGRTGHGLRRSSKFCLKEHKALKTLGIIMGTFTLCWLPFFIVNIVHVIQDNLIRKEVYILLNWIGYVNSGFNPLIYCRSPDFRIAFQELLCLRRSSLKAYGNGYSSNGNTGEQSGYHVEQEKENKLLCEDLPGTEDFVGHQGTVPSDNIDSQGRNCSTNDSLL

CC(COCCO)OCCO (stereo not drawn)
inactive: Potency [1] | Potency [2] | Potency [3] | Potency [4] | Potency [5] | Potency [6] | Potency [7] | Potency [8] | Potency [9] | Potency [10] | Potency [11] | Potency [12] | Potency [13] | Potency [14] | Potency [15] | Potency [16] | Potency [17] | Potency [18]

C=C(C)C(=O)OCCOCCOCCOC(=O)C(=C)C
inactive: Potency [1] | Potency [2] | Potency [3] | Potency [4] | Potency [5] | Potency [6] | Potency [7] | Potency [8] | Potency [9] | Potency [10] | Potency [11] | Potency [12] | Potency [13] | Potency [16] | Potency [17] | Potency [18]

O=[N+]([O-])c1ccccc1Nc1ccccc1
inactive: Potency [1] | Potency [2] | Potency [3] | Potency [4] | Potency [5] | Potency [6] | Potency [7] | Potency [8] | Potency [9] | Potency [10] | Potency [11] | Potency [12] | Potency [13] | Potency [14] | Potency [15] | Potency [16] | Potency [17] | Potency [18]

CCCOCCC
inactive: Potency [1] | Potency [2] | Potency [3] | Potency [4] | Potency [5] | Potency [6] | Potency [7] | Potency [8] | Potency [9] | Potency [10] | Potency [11] | Potency [12] | Potency [13] | Potency [14] | Potency [15] | Potency [16] | Potency [19] | Potency [17] | Potency [18]

CN1[C@@H]2CC[C@H]1CC(NC(=O)n1c(=O)[nH]c3ccccc31)C2 (stereo partly drawn)
inactive: Potency [1] | Potency [2] | Potency [3] | Potency [4] | Potency [5] | Potency [6] | Potency [7] | Potency [8] | Potency [9] | Potency [10] | Potency [11] | Potency [12] | Potency [13] | Potency [14] | Potency [15] | Potency [16] | Potency [19] | Potency [17] | Potency [18]

CC1=C(C=O)C(C)(C)CC=C1
inactive: Potency [1] | Potency [2] | Potency [3] | Potency [4] | Potency [5] | Potency [6] | Potency [7] | Potency [8] | Potency [9] | Potency [10] | Potency [11] | Potency [12] | Potency [13] | Potency [14] | Potency [15] | Potency [16] | Potency [19] | Potency [17] | Potency [18]

COc1cc(S(N)(=O)=O)cc(C(=O)O)c1OC
inactive: Potency [1] | Potency [2] | Potency [3] | Potency [4] | Potency [5] | Potency [6] | Potency [7] | Potency [8] | Potency [9] | Potency [10] | Potency [11] | Potency [12] | Potency [13] | Potency [14] | Potency [15] | Potency [16] | Potency [17] | Potency [18]

CC(C)(C)NC(N)=O
inactive: Potency [1] | Potency [2] | Potency [3] | Potency [4] | Potency [5] | Potency [6] | Potency [7] | Potency [8] | Potency [9] | Potency [10] | Potency [11] | Potency [12] | Potency [13] | Potency [14] | Potency [15] | Potency [16] | Potency [17] | Potency [18]

CC[C@H](c1ccc(O)cc1)[C@@H](CC)c1ccc(O)cc1
active: Potency [1] 54.5 µM | Potency [10] 33.4 µM and 14.5 µM | Potency [12] 7.29 µM
inactive: Potency [2] | Potency [3] | Potency [4] | Potency [5] | Potency [6] | Potency [7] | Potency [9] | Potency [11] | Potency [14] | Potency [16] | Potency [19] | Potency [17] | Potency [18]

CCOC(=O)c1ccc(C)cc1
inactive: Potency [1] | Potency [2] | Potency [3] | Potency [4] | Potency [5] | Potency [6] | Potency [7] | Potency [8] | Potency [9] | Potency [11] | Potency [12] | Potency [13] | Potency [14] | Potency [15] | Potency [16] | Potency [19] | Potency [17]

CCCCCCCCc1ccc(Nc2ccc(CCCCCCCC)cc2)cc1
inactive: Potency [1] | Potency [2] | Potency [3] | Potency [4] | Potency [5] | Potency [6] | Potency [20] | Potency [7] | Potency [8] | Potency [9] | Potency [10] | Potency [11] | Potency [12] | Potency [13] | Potency [14] | Potency [15] | Potency [16] | Potency [19] | Potency [18]

O=C(O)CN(CCCN(CC(=O)O)CC(=O)O)CC(=O)O
inactive: activity change, negative = cytotoxicity [1] -0.241% [at 19 µM] | activity, positive = activation [2] -12.6% [at 19 µM] | activity change [3] 14.7% [at 11.8 µM, stronger effect = higher value] | activation [4] -0.261% [at 15.8 µM] | activation [5] 9.2% [at 11.8 µM] | activation [6] -11.5% [at 13.5 µM] | activity change, negative = cytotoxicity [20] 10.7% [at 13.5 µM] | activity change, negative = cytotoxicity [7] 9.92% [at 13.5 µM] | activity change, negative = cytotoxicity [8] 11.6% [at 13.5 µM] | activation [9] 5.83% [at 13.5 µM] | activity, negative = inhibition [10] 19% [at 12.7 µM] | activation [11] 8.84% [at 15.9 µM] | activity, negative = inhibition [12] -1.12% [at 12.6 µM] | activation [13] 5.74% [at 15.8 µM] | activation [14] 1.21% [at 19 µM] | activity change, negative = inhibition [16] 0.405% [at 19 µM] | activation [17] -4.48% [at 19 µM] | activity change, negative = inhibition [18] 6.03% [at 18.9 µM]

Nc1cc([N+](=O)[O-])ccc1O
inactive and 362 nM (active): Potency [8]
inactive: Potency [1] | Potency [2] | Potency [3] | Potency [4] | Potency [5] | Potency [6] | Potency [20] | Potency [7] | Potency [9] | Potency [11] | Potency [13] | Potency [14] | Potency [15] | Potency [16] | Potency [19] | Potency [17] | Potency [18]
